From article PMC11102866, “Nucleosome-bound NR5A2 structure reveals pioneer factor mechanism by DNA minor groove anchor competition”
Numbering of substitutions follows the chain as printed. Numbers in names are those of the source.

B1: 1 (nucleosome)
DNA 1: ATCTCAAGGCCACCCGGTGCCGAGGCCGCTCAATTGGTCGTAGACAGCTCTAGCACCGCTTAAACGCACGTACGCGCTGTCCCCCGCGTTTTAACCGCCAAGGGGATTACTCCCTAGTCTCCAGGCACGTGTCAGATATATACATCCTGTGAT
DNA 2: ATCACAGGATGTATATATCTGACACGTGCCTGGAGACTAGGGAGTAATCCCCTTGGCGGTTAAAACGCGGGGGACAGCGCGTACGTGCGTTTAAGCGGTGCTAGAGCTGTCTACGACCAATTGAGCGGCCTCGGCACCGGGTGGCCTTGAGAT
modifications: reconstituted with mouse histones H2A, H2B, H3.3 and H4
B2: 2 (nucleosome)
DNA 1: B1 DNA 1 with T4C, C5T, A6C, G8A, C10G, A12C, C13A
DNA 2: B1 DNA 2 with G141T, T142G, G144C, C146T, T148G, G149A, A150G
modifications: reconstituted with mouse histones H2A, H2B, H3.3 and H4
B3: 12 (nucleosome)
DNA 1: ATCCTGGAGAATCCTCAAGGCCAGGCCGCTCAATTGGTCGTAGACAGCTCTAGCACCGCTTAAACGCACGTACGCGCTGTCCCCCGCGTTTTAACCGCCAAGGGGATTACTCCCTAGTCTCCAGGCACGTGTCAGATATATACATCCTGTGAT
DNA 2: ATCACAGGATGTATATATCTGACACGTGCCTGGAGACTAGGGAGTAATCCCCTTGGCGGTTAAAACGCGGGGGACAGCGCGTACGTGCGTTTAAGCGGTGCTAGAGCTGTCTACGACCAATTGAGCGGCCTGGCCTTGAGGATTCTCCAGGAT
modifications: reconstituted with mouse histones H2A, H2B, H3.3 and H4
B4: 102 (nucleosome)
DNA 1: ATCCTGGAGAATCCCGGTGCCGAGGCCGCTCAATTGGTCGTAGACAGCTCTAGCACCGCTTAAACGCACGTACGCGCTGTCCCCCGCGTTTTAACCGCCAAGGGTCAAGGCCACTAGTCTCCAGGCACGTGTCAGATATATACATCCTGTGAT
DNA 2: ATCACAGGATGTATATATCTGACACGTGCCTGGAGACTAGTGGCCTTGACCCTTGGCGGTTAAAACGCGGGGGACAGCGCGTACGTGCGTTTAAGCGGTGCTAGAGCTGTCTACGACCAATTGAGCGGCCTCGGCACCGGGATTCTCCAGGAT
modifications: reconstituted with mouse histones H2A, H2B, H3.3 and H4
B5: 103 (nucleosome)
DNA 1: B4 DNA 1 with T105G, C106T, A107C, G109A, C111G, A113C, C114A
DNA 2: B4 DNA 2 with G40T, T41G, G43C, C45T, T47G, G48A, A49C
modifications: reconstituted with mouse histones H2A, H2B, H3.3 and H4
B6: 104 (nucleosome)
DNA 1: B4 DNA 1 with T105G, C106A, A107T, A108C, G109A, G110A, C111G, C112G, A113C, T115A
DNA 2: B4 DNA 2 with A39T, T41G, G42C, G43C, C44T, C45T, T46G, T47A, G48T, A49C
modifications: reconstituted with mouse histones H2A, H2B, H3.3 and H4
B7: 105 (nucleosome)
DNA 1: B4 DNA 1 with T105G, C106A, A107T, A108T, G109C, G110A, C111A, C112G, A113G, T115C
DNA 2: B4 DNA 2 with A39G, T41C, G42C, G43T, C44T, C45G, T46A, T47A, G48T, A49C
modifications: reconstituted with mouse histones H2A, H2B, H3.3 and H4
B8: 106 (nucleosome)
DNA 1: ATCCTGGAGAATCCCGGTGCCGAGGCCGCTCAATTGGTCGTAGACAGCTCTAGCACCGCTTAAACGCACGTACGCGCTGTCCCCCGCGTTTTAACCGCCAAGGGGATTTCAAGGCCATCTCCAGGCACGTGTCAGATATATACATCCTGTGAT
DNA 2: ATCACAGGATGTATATATCTGACACGTGCCTGGAGATGGCCTTGAAATCCCCTTGGCGGTTAAAACGCGGGGGACAGCGCGTACGTGCGTTTAAGCGGTGCTAGAGCTGTCTACGACCAATTGAGCGGCCTCGGCACCGGGATTCTCCAGGAT
modifications: reconstituted with mouse histones H2A, H2B, H3.3 and H4
B9: 107 (nucleosome)
DNA 1: B8 DNA 1 with T109A, C110T, A111C, G113A, C115G, A117C, T118A
DNA 2: B8 DNA 2 with A36T, T37G, G39C, C41T, T43G, G44A, A45T
modifications: reconstituted with mouse histones H2A, H2B, H3.3 and H4
B10: 108 (nucleosome)
DNA 1: B8 DNA 1 with T109A, A111T, A112C, G113A, G114A, C115G, C116G, A117C, T118C, C119A
DNA 2: B8 DNA 2 with G35T, A36G, T37G, G38C, G39C, C40T, C41T, T42G, T43A, A45T
modifications: reconstituted with mouse histones H2A, H2B, H3.3 and H4
B11: 109 (nucleosome)
DNA 1: B8 DNA 1 with T109A, A111T, A112T, G113C, G114A, C115A, C116G, A117G, T118C, T120A
DNA 2: B8 DNA 2 with A34T, A36G, T37C, G38C, G39T, C40T, C41G, T42A, T43A, A45T
modifications: reconstituted with mouse histones H2A, H2B, H3.3 and H4
B12: 110 (nucleosome)
DNA 1: ATCCTGGAGAATCCCGGTGCCGAGGCCGCTCAATTGGTCGTAGACAGCTCTAGCACCGCTTAAACGCACGTACGCGCTGTCCCCCGCGTTTTAACCGCCAAGGGGATTACTCTCAAGGCCACAGGCACGTGTCAGATATATACATCCTGTGAT
DNA 2: ATCACAGGATGTATATATCTGACACGTGCCTGTGGCCTTGAGAGTAATCCCCTTGGCGGTTAAAACGCGGGGGACAGCGCGTACGTGCGTTTAAGCGGTGCTAGAGCTGTCTACGACCAATTGAGCGGCCTCGGCACCGGGATTCTCCAGGAT
modifications: reconstituted with mouse histones H2A, H2B, H3.3 and H4
B13: 111 (nucleosome)
DNA 1: B12 DNA 1 with T113C, C114T, A115C, G117A, C119G, A121C, C122A
DNA 2: B12 DNA 2 with G32T, T33G, G35C, C37T, T39G, G40A, A41G
modifications: reconstituted with mouse histones H2A, H2B, H3.3 and H4
B14: 13 (nucleosome)
DNA 1: B3 DNA 1 with T15C, C16T, A17C, G19A, C21G, A23C, G24A
DNA 2: B3 DNA 2 with C130T, T131G, G133C, C135T, T137G, G138A, A139G
modifications: reconstituted with mouse histones H2A, H2B, H3.3 and H4
B15: 112 (nucleosome)
DNA 1: B12 DNA 1 with T113C, A115T, A116C, G117A, G118A, C119G, C120G, A121C
DNA 2: B12 DNA 2 with T33G, G34C, G35C, C36T, C37T, T38G, T39A, A41G
modifications: reconstituted with mouse histones H2A, H2B, H3.3 and H4

Columns and labels:
[1] = biological target: NR5A2 wild type;histone octamer (Homo sapiens;, UniProt O00482;C0HKE1;Q6ZWY9;P84244;P62806 1-541;2-130;2-126;2-136;2-103, |); test: SeEN-seq (EMSA of nucleosome library followed by sequencing); 0.8 uM human NR5A2; 20 mM Tris-HCl pH 7.5, 120 mM NaCl, 1 mM MgCl2, 10 uM ZnCl2, 1 mM DTT, 100 ug/ml BSA, room temperature, 30 min; 0.1 uM nucleosome library; high values mean tight binding
[2] = biological target: mouse Nr5a2 wild type;histone octamer (Mus musculus;, UniProt P45448;C0HKE1;Q6ZWY9;P84244;P62806 1-560;2-130;2-126;2-136;2-103, |); test: SeEN-seq (EMSA of nucleosome library followed by sequencing); 1.2 uM mouse Nr5a2; 20 mM Tris-HCl pH 7.5, 120 mM NaCl, 1 mM MgCl2, 10 uM ZnCl2, 1 mM DTT, 100 ug/ml BSA, room temperature, 30 min; 0.1 uM nucleosome library; high values mean tight binding

Binder	binding signal [1]	binding signal [2]
B1	6.41 log2 enrichment (bound/unbound, relative to Widom 601)	5.85 log2 enrichment (bound/unbound, relative to Widom 601)
B2	6.87 log2 enrichment (bound/unbound, relative to Widom 601)	5.51 log2 enrichment (bound/unbound, relative to Widom 601)
B3	4.6 log2 enrichment (bound/unbound, relative to Widom 601)	4.25 log2 enrichment (bound/unbound, relative to Widom 601)
B4	0.685 log2 enrichment (bound/unbound, relative to Widom 601)	0.658 log2 enrichment (bound/unbound, relative to Widom 601)
B5	0.782 log2 enrichment (bound/unbound, relative to Widom 601)	0.764 log2 enrichment (bound/unbound, relative to Widom 601)
B6	1.03 log2 enrichment (bound/unbound, relative to Widom 601)	0.764 log2 enrichment (bound/unbound, relative to Widom 601)
B7	1.55 log2 enrichment (bound/unbound, relative to Widom 601)	1.09 log2 enrichment (bound/unbound, relative to Widom 601)
B8	1.84 log2 enrichment (bound/unbound, relative to Widom 601)	1.23 log2 enrichment (bound/unbound, relative to Widom 601)
B9	0.733 log2 enrichment (bound/unbound, relative to Widom 601)	0.834 log2 enrichment (bound/unbound, relative to Widom 601)
B10	0.869 log2 enrichment (bound/unbound, relative to Widom 601)	0.815 log2 enrichment (bound/unbound, relative to Widom 601)
B11	0.938 log2 enrichment (bound/unbound, relative to Widom 601)	0.719 log2 enrichment (bound/unbound, relative to Widom 601)
B12	0.939 log2 enrichment (bound/unbound, relative to Widom 601)	0.962 log2 enrichment (bound/unbound, relative to Widom 601)
B13	1.01 log2 enrichment (bound/unbound, relative to Widom 601)	1.02 log2 enrichment (bound/unbound, relative to Widom 601)
B14	4.51 log2 enrichment (bound/unbound, relative to Widom 601)	3.55 log2 enrichment (bound/unbound, relative to Widom 601)
B15	0.87 log2 enrichment (bound/unbound, relative to Widom 601)	0.753 log2 enrichment (bound/unbound, relative to Widom 601)
